Data on 29 compounds can be found in PubChem BioAssay (NCI).

Test in all cases: NCI-60 one-dose screen, 48 h (100 = growth as untreated, 0 = no growth, -100 = all killed)
What all share (details): 10 µM unless noted

The subject of test [1] is SK-MEL-2 melanoma.
The subject of test [2] is EKVX NSCLC.
Test [3] deals with SN12C renal.
The test system of test [4] is UO-31 renal.
Test [5] has as its system TK-10 renal.
Test [6] has as its system ACHN renal.
In test [7] the test system is CAKI-1 renal.
Test [8] has as its system CCRF-CEM leukemia.
For test [9], the system named is MOLT-4 leukemia.
For test [10], the system named is A498 renal.

The panel holds about 83,000 compounds, 20% with a hit somewhere; the sample as a whole holds those more often.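 Method: cells in 96-well plates; compound added at one concentration; 48 h incubation; percent growth measured; values under 10 scored active.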 Unmarked numbers belong to inactive results. Active and inactive are the calls of the source.

In the case of `O=S(=O)(Nc1ccc2c(c1)OCO2)c1ccc(-c2cnc(C3CC3)o2)cc1`, the growth in test [1] is 53.5%; in test [2] it was 43.2%; in test [3], 36.8%; in [4], 45.5%; in test [5], 73.8%; in [6] it was 43.6%. Moreover, the growth in test [7] was 40.8%; in [8] it was 27%; in test [9] it was 31.5%.

On to `NC(N)=Nc1ccc(Oc2cccc(NC(N)=Nc3ccc(Cl)c(C(F)(F)F)c3)c2)cc1`, for which the growth is 83% in test [1]; 64.4% in test [2]; 31% in test [3]; 87% in test [4]; 74% in test [5]; 87.8% in [6]. For the same compound, the growth in test [10] was 54%; in [8], 61.8%; in [9], 51.9%.

For the compound `O=C(Nc1cccc(Cl)c1)Nc1nc2ccc([N+](=O)[O-])cc2o1`, the growth is 3.62% (active) in test [1]; 16.7% in test [2]; 16.8% in test [3]; 24% in test [4]; 8.49% (active) in test [5]; 23% in test [6]. Moreover, the growth was 15.8% in test [7], 10.5% in test [8] and 9.15% (active) in test [9].

As for `O=C(O)c1ccc(-n2cc(CNc3cc(F)c(F)c(F)c3)c(-c3ccc(F)cc3)n2)cc1`, the growth in test [1] was 78.7%; in test [2] it was 85.6%; in test [3], 91.9%; in [4] it was 77.4%; in test [5], 150%; in [6], 71.4%. Further, the growth in [10] was 97.6%; in [8], 82.7%; in test [9] it was 74.2%.

`CN(C)CCNC(=O)c1ccc(-c2nc3ccc4[nH]ncc4c3c3c2COCC3)cc1`: the growth in test [1] is -69.7% (active); in test [2], 33.1%; in test [3], 5.07% (active); in test [4] it was 82.9%; in test [5], 44%; in [6], 69.4%. Besides, the results for the growth in test [10], in test [8] and in [9] were -60.4% (active), 2.22% (active) and -9.13% (active), respectively.

For the compound `C=C(C=O)[C@@H]1CC[C@]2(CO)CC[C@]3(C)[C@H](CC[C@@H]4[C@@]5(C)CCCNC(C)(C)[C@@H]5CC[C@]43C)[C@@H]12`, the growth in [1] is 99.5%; in test [2], 88.2%; in [3], 54.6%; in test [4] it was 78.3%; in test [5], 125%; in test [6], 88.9%. The growth in test [7] is 67.5%; in [8] it was 2.49% (active); in test [9] it was 28%.

On to `COc1cccc(/C=C(/C)c2ccc3cccc(OC)c3[o+]2)c1O`, for which the growth is 106% in test [1]; 89.6% in [2]; 97.3% in test [3]; 88.8% in test [4]; 116% in test [5]; 95.4% in test [6]. The growth in test [10] is 84%; in [8], 104%; in test [9] it was 92%.

For the compound `CCOc1ccc(NC2=C(Cl)C(=O)c3nc(C)ccc3C2=O)cc1`, the growth was -49.8% (active) in test [1]; -97.5% (active) in test [2]; -57.3% (active) in test [3]; -65% (active) in test [4]; 121% in [5]; -98.4% (active) in test [6]. Besides, the growth in test [10] is 101%; in test [8], 0.626% (active); in [9] it was -46.7% (active).

`CN(C)CCNC(=O)c1ccc(-c2nc3ccc4[nH]ncc4c3c3c2CCC3)cc1`: the growth in test [1] is -22.8% (active); in test [2], 15.3%; in test [3], 7.23% (active); in [4], 18.2%; in test [5], 22.1%; in test [6], 12.8%. The figures for the growth in test [10], in [8] and in test [9] were -63.6% (active), 3.51% (active) and 7.28% (active), respectively.

Consider `O=C(NNc1nc2cc(F)ccc2n2c(CN3CC4CNCC4C3)ccc12)c1cnccn1` (stereo unspecified), for which the growth in [1] was 30.9%; in [2] it was 25.9%; in test [3] it was 27.5%; in test [4], 19.7%; in test [5] it was 22.4%; in [6] it was 17.4%. The growth is 36.9% in [10], 12.1% in test [8] and 5.6% (active) in test [9].

In the case of `CN1CCN(Cc2ccc(NC(=O)c3cncc(C#Cc4cnc5ccc(OCC(C)(C)O)nn45)c3)cc2C(F)(F)F)CC1`, the growth in [1] is -80.4% (active); in test [2], -31.2% (active); in test [3] it was 2.45% (active); in test [4] it was -87.9% (active); in [5], -18.5% (active); in [6], -33.3% (active). Also, the results for the growth in test [10], in test [8] and in test [9] were -84.1% (active), 6.09% (active) and 5.42% (active), respectively.

On to `COc1ccc2c(c1)c(CC(=O)[Se]CCC#N)c(C)n2C(=O)c1ccc(Cl)cc1`, for which the growth in test [1] was 9.95% (active); in test [2], -82.5% (active); in test [3], -82.6% (active); in [4], -21.7% (active); in test [5], -74.7% (active); in test [6] it was 5.57% (active). The growth was -42.9% (active) in test [10], 5.22% (active) in test [8] and 0.134% (active) in test [9].

Regarding `COC(=O)C[Se]C(=O)Cc1c(C)n(C(=O)c2ccc(Cl)cc2)c2ccc(OC)cc12`, the growth in [1] was 86.8%; in [2] it was 15.1%; in test [3] it was 57.1%; in test [4], 9.87% (active); in test [5], 70.6%; in test [6], 53.2%. In addition, the growth in test [10] was 70.6%; in test [8], 50.1%; in [9], 67.1%.

Consider `COc1ccc(C(=O)c2c(N)c(C#N)cn2-c2ccccc2OC)cc1`, for which the growth in test [1] was 45.3%; in test [2], 48.2%; in test [3] it was 45.1%; in test [4] it was 47.9%; in test [5], 83.2%; in [6], 46.7%. Further, the growth is 7.39% (active) in [10], 19.9% in [8] and 30.5% in [9].

On to `COc1cc(-c2nn(C(C)(C)C)cc2-c2ccnc(NCCCNS(=O)(=O)c3ccccc3)n2)ccc1Cl`, for which the growth in test [1] is 89.6%; in [2] it was 36.5%; in test [3], 52%; in [4], 39.4%; in [5] it was 66%; in [6] it was 77.2%. The growth in test [7] was 27%; in test [10], 31.2%; in test [9], 59.6%.

`O=C(Nc1nc2ccc([N+](=O)[O-])cc2s1)Nc1ccccc1Cl`: the growth is 9.56% (active) in test [1]; 33.6% in test [2]; 10.4% in [3]; 31.8% in [4]; 40.1% in [5]; 42.7% in test [6]. Also, the growth in test [7] was 21.8%; in [8], 28.9%; in test [9] it was 21.8%.

With `NC(N)=Nc1ccc(Oc2cccc(NC(N)=Nc3ccc(I)cc3F)c2)cn1`, the growth in test [1] is 86.8%; in test [2], 63%; in test [3], 39.4%; in test [4], 83.8%; in test [5], 71.3%; in [6], 94.9%. The figures for the growth in [10], in test [8] and in test [9] were 49%, 43.2% and 42.8%, respectively.

Regarding `COc1ccc(/C=C(/C)c2ccc3ccc(OC)cc3[o+]2)c(O)c1`, the growth was 94.3% in test [1]; 55.8% in [2]; 85.5% in [3]; 69.4% in [4]; 174% in [5]; 70.2% in test [6]. The growth was 110% in test [10], 11.2% in test [8] and 34.7% in test [9].

`NC(N)=Nc1ccc(Oc2cccc(NC(N)=Nc3ccc(Br)cc3)c2)cn1`: the growth in test [1] was 84.3%; in test [2], 62%; in [3], 20.6%; in [4], 85%; in [5] it was 69.1%; in test [6], 95.5%. Moreover, the values for the growth in test [10], in test [8] and in [9] were 64.3%, 58.5% and 65%, respectively.

`C=CCn1c(SCC(=O)Nc2ccc(C(=O)/C=C/c3ccc(Cl)cc3)cc2)nnc1-c1c[nH]c2ccccc12`: the growth in [1] was 88.7%; in test [2], 56.1%; in test [3], 71.5%; in test [4], 47.8%; in [5], 103%; in [6] it was 77.6%. In addition, the growth was 91.4% in test [10], 75.3% in [8] and 66.4% in [9].

For `COc1c(N2CC3CCCNC3C2)c(F)cc2c(=O)c(C(=O)N/N=C/c3ccc(Br)cc3)cn(C3CC3)c12` (stereo unspecified), the growth was 100% in test [1]; 90.4% in test [2]; 78.8% in test [3]; 60.5% in [4]; 121% in test [5]; 89.2% in test [6]. Moreover, the growth in test [10] was 74.3%; in [8] it was 55.3%; in test [9] it was 54.9%.

Consider `O=S(=O)(Nc1cccc2ccccc12)c1ccc(-c2cnc(C3CC3)o2)cc1`, for which the growth in [1] was 72.3%; in test [2] it was 43.1%; in [3], 34.3%; in test [4], 43.5%; in [5], 92.6%; in test [6], 36.9%. The growth in test [7] was 29.9%; in test [8] it was 17.6%; in test [9], 21.8%.

For the compound `CCOc1ccccc1NC1=C(Cl)C(=O)c2nc(C)ccc2C1=O`, the growth in [1] was -15.7% (active); in test [2] it was -2.24% (active); in test [3] it was -51% (active); in [4] it was -93% (active); in test [5], 124%; in [6], -99.1% (active). Further, the growth in test [10] is 78.8%; in test [8], -6.33% (active); in test [9] it was -24.9% (active).

For the compound `COc1ccc2c(c1)c(CC(=O)[Se]CC(=O)O)c(C)n2C(=O)c1ccc(Cl)cc1`, the growth in test [1] is 102%; in test [2], 103%; in test [3] it was 58.5%; in test [4] it was 94.4%; in [5] it was 104%; in test [6], 103%. Also, the results for the growth in test [10], in test [8] and in test [9] were 69.3%, 94.6% and 99.8%, respectively.

On to `O=C(CSc1nc2ccccc2c(=O)n1-c1ccc(Cl)cc1)N/N=C/c1ccc(N2CCCCC2)cc1`, for which the growth is 99.5% in test [1]; 82.1% in test [2]; 62.4% in [3]; 53% in test [4]; 103% in [5]; 17.4% in test [6]. Besides, the growth in test [10] was 78.5%; in test [8], 87%; in [9], 92%.

In the case of `COc1cc(/C=C2\C(=O)Nc3ccccc32)ccc1OCc1ccc(Cl)cc1`, the growth was 105% in test [1]; 95.3% in test [2]; 103% in test [3]; 81.3% in test [4]; 136% in test [5]; 92.7% in test [6]. The growth in test [10] is 115%; in [8], 94.9%; in test [9] it was 93.9%.

Take `O=C(NNc1nc2cc(F)cc(F)c2n2cccc12)c1cnccn1`: the growth in test [1] was 32.6%; in [2], 8.74% (active); in [3], 25.5%; in [4] it was 18.1%; in test [5], 21.9%; in test [6] it was 14.5%. In addition, the growth was 11.1% in [10], 10.6% in [8] and 1.8% (active) in test [9].

As to `O=C(NCCN1CCCC1)c1ccc(-c2nc3ccc4[nH]ncc4c3c3c2CCCC3)cc1`, the growth is 10.1% in [1]; 24% in test [2]; 8.98% (active) in [3]; 43.3% in [4]; 27.3% in test [5]; 15.8% in test [6]. Moreover, the results for the growth in test [10], in test [8] and in [9] were -80% (active), 9% (active) and -26% (active), respectively.

As for `CN1CCN(Cc2ccc(NC(=O)c3cncc(C#Cc4cnc5ccc(OCC6(C)COC6)nn45)c3)cc2C(F)(F)F)CC1`, the growth was -75.7% (active) in test [1]; -83.3% (active) in [2]; -76.2% (active) in test [3]; -91.8% (active) in test [4]; -73.7% (active) in test [5]; -96.1% (active) in test [6]. The growth was -97.7% (active) in test [10], 1.98% (active) in [8] and 1.9% (active) in [9].
